The values that follow come from PubChem BioAssay AID463173 (ICCB-Longwood Screening Facility, Harvard Medical School, 2010).

The whole screen tested about 52,000 compounds, of which about 4,300 (8.3%) were called active. Rule as the data show it: active = survival mostly below about 52% (no sharp cut-off); inactive = mostly above about 56%. Many of the other results were omitted from the sample, so actives are more common in it than they were.

In the experiment the test system is DeltatarO mutant. Put plainly: S. aureus survival, RN4220 and DeltatarO strains – OD600, teichoic acid synthesis inhibitors, primary screen (AID 463173). Particulars: S. aureus RN4220 wild type/DeltatarO growth, OD600, 18 h, hits give low values, screened at 18.75 µg/mL (by protocol).
As to `Cc1ccc(NCc2cccn2-c2nnc(N3CCC(C(=O)NCc4ccc(OC(C)C)cc4)CC3)s2)cc1`, the survival is 69% (inactive).
With `COc1cccc2c1cc1c(=O)n(CC(=O)N3CCN(c4cc(Cl)ccc4C)CC3)nc(C)n12`, the survival was 74% (inactive).
In the case of `CCOc1ccc(OCC)c(NS(=O)(=O)c2c(C(=O)N3CCCCCC3)c(C)n(C)c2C)c1`, the survival is 76% (inactive).
Next, `Cc1ccc2cccc(NC(=O)C(C)Oc3ccc(C)c(C)c3)c2n1` (stereo not given): 56% (inactive).
In the case of `CCOC(=O)C1CCN(C(=O)c2ccc3c(c2)sc2nc(-c4ccc(OCC)cc4)cn23)CC1` it was 69% (inactive); in that of `CCOc1ccc(CCNC(=O)c2cnc3sc(N4CCC(C)CC4)nn3c2=O)cc1`, 84% (inactive).
For `COc1ccc(Nc2ncnc3sc4c(c23)CCCC4)cc1`, the survival is 69% (inactive).
As for `COc1cc([C@@H]2Nc3c(F)cccc3[C@@H]3C=CC[C@@H]32)cc(Br)c1OC`, the survival is 55% (inactive).
Next, `CC(=O)c1cccc(NC(=O)c2cnn(-c3cccc(C)c3)c2-n2cccc2)c1`: 99% (inactive); `Cc1cc(N)cc(C(=O)O)c1O`: 104% (inactive); `Cc1ccccc1NC(=O)C(C)Sc1nnc(-c2ccccc2O)o1` (stereo not given): 69% (inactive).
As for `CCOc1ccc(C(=O)Nc2nc(-c3ccc(Br)cc3)ns2)cc1`, the survival was 76% (inactive).
In the case of `CCOC(=O)c1cnc2c(C)cc(C)cc2c1Nc1ccccc1OCC` it was -1% (active); in that of `Cc1c(NC(=O)c2cc([N+](=O)[O-])ccc2N2CCOCC2)cccc1-c1nc2ccccc2o1`, 50% (inactive); in that of `COC(=O)c1ccc(CSc2nc3c([nH]c4ccccc43)c(=O)n2-c2ccc(Cl)cc2)o1`, 112% (inactive).
Next, `Cc1ccc(-c2n[nH]c3c2C(c2cccs2)N(c2ccc(Cl)cc2)C3=O)cc1` (stereo not given): 62% (inactive); `COc1ccc(C)cc1NC(=O)N1CCCn2nc(C)cc21`: 73% (inactive).
Consider `Cc1ccc(-c2nnc(SCc3ccccc3C#N)o2)cc1`, for which the survival was 69% (inactive).
As to `COc1ccc(Cn2nnnc2C(c2ccccn2)N2CCc3ccccc3C2)cc1` (stereo not given), the survival is 74% (inactive).
For the molecule `CCOc1ccc(CNCCNC(=O)c2nonc2N)cc1`, the survival is 84% (inactive).
In the case of `COc1cccc(-c2ccnc3c(-c4ccc(F)cc4)c(C)nn23)c1` it was 93% (inactive); in that of `Cc1ccc(-c2nc3nc(C)cc(N4CCN(c5cc(Cl)ccc5C)CC4)n3n2)cc1`, 86% (inactive); in that of `CCCOc1ccc(CNC(=O)C(NS(=O)(=O)c2cccs2)C(C)C)cc1` (stereo not given), 77% (inactive).
Consider `CCCSCCCNC(=O)CN1C(=O)COc2ccc(S(=O)(=O)N3CCCC3)cc21`, for which the survival was 71% (inactive).
Take `COc1ccccc1NC(=O)c1c(NC(=O)c2cccs2)sc2c1CCC(C(C)(C)C)C2` (stereo not given): the survival was 139% (inactive).
Next, `O=C(Nc1ccc(F)cc1F)N1CCN(c2ccc(Cl)c(Cl)c2)CC1`: 48% (active); `Cc1ccc(-c2nnc(Nc3ccc(C(N)=O)cc3)c3ccccc23)cc1S(=O)(=O)N1CCCCC1`: 128% (inactive); `CCCn1c(C(=O)OC)cc2c1ccn2C`: 78% (inactive).
Next, `CCn1nnc2cc(C(=O)Nc3cccc(C)c3C)ccc21`: 72% (inactive); `COC(=O)c1ccc(C(=O)OC)c(NC(=O)c2c(-c3ccccc3)noc2C)c1`: 147% (inactive); `CCOc1ccccc1N1CC(c2nc3ccccc3n2CCOc2ccccc2)CC1=O` (stereo not given): 32% (active).
Next, `CN1CCN(C(=O)c2cnn(-c3cccc(Cl)c3)c2C2CCN(C(=O)OC(C)(C)C)CC2)CC1`: 95% (inactive); `CCOc1ccc(-n2nc(CO)c(C(=O)NCc3ccccn3)n2)cc1`: 53% (inactive); `CCOc1ccc(N2CC(c3nc4ccccc4n3CCCOc3ccccc3)CC2=O)cc1` (stereo not given): 51% (inactive).
As for `COc1ccc(NC(=O)C(=O)Nc2ccc3nc4n(c(=O)c3c2)CCCCC4)c(OC)c1`, the survival is 84% (inactive).
In the case of `Cc1ccc(-c2c(CN3CCN(c4cccc(C)c4C)CC3)csc2C)cc1` it was 21% (active); in that of `Cc1cccc(OCCCCn2c(C3CC(=O)N(c4ccccc4Cl)C3)nc3ccccc32)c1` (stereo not given), 10% (active); in that of `O=C(NCc1ccc(F)cc1)c1cc(-c2ccc(Cl)cc2)n[nH]1`, 85% (inactive).
`CCCOC(=O)c1c(NC(=O)C2c3ccccc3Oc3ccccc32)sc2c1CCC(C)C2` (stereo not given): the survival is 82% (inactive).
Turning to `Nc1nonc1-c1nc2ccccc2n1CC(=O)Nc1ccccc1C(=O)O`, the survival was 45% (active).
In the case of `Cc1ccc(-c2csc(=Nc3ccccc3)n2Cc2ccc3c(c2)OCO3)cc1C` it was 112% (inactive); in that of `O=C(NC(=O)c1ccccc1)Nc1ccc(-n2nc(C(F)(F)F)cc2C(F)(F)F)cc1`, 173% (inactive); in that of `CCCC(=O)Oc1c(Sc2ccc(Cl)cc2)c(C)nn1-c1ccccc1`, 23% (active).
In the case of `CC(O)c1nc2ccccc2n1Cc1ccccc1` (stereo not given) it was 57% (inactive); in that of `CC(C)CC(=O)Nc1cccc(-c2nc3ccccc3[nH]2)c1`, 68% (inactive).
Next, `Cc1cccc(-c2cc(NC(=O)c3ccccc3C)n(-c3ccccc3)n2)c1`: 80% (inactive); `O=C(COc1ccc(Br)cc1)N/N=C1\SCC(=O)N1c1ccc(F)cc1`: 95% (inactive); `COc1ccc(CNC(=O)c2ccc(-c3nc(CSc4ccccc4)c(C)o3)cc2)c(OC)c1`: 85% (inactive).
Take `CC(=O)c1cccc(NC(=O)Cn2c(-c3cncs3)nc3ccccc32)c1`: the survival is 67% (inactive).
Turning to `CCCc1ccc(OCC(=O)Nc2sc3c(c2C(=O)OC)CCCCC3)cc1`, the survival is 38% (active).
Next, `O=C(COc1ccccc1[N+](=O)[O-])Nc1cc(-c2nc3cc(Cl)ccc3o2)ccc1Cl`: 66% (inactive).
In the case of `Cc1ccc(CSC2=Nc3ccccc3C3=NC(CCC(=O)N4CCN(c5ccccc5)CC4)C(=O)N23)cc1` (stereo not given) it was 85% (inactive).
As to `COc1ccc(C(c2c(C)n(C)n(-c3ccccc3)c2=O)c2c(C)n(C)n(-c3ccccc3)c2=O)cc1O`, the survival is 84% (inactive).
Turning to `O=C(O)CSCCn1cccn1`, the survival was 93% (inactive).
Turning to `Cc1ccc(CNC(=O)c2ccc3c(O)c(S(=O)(=O)c4ccc(Cl)cc4)c(=O)[nH]c3c2)cc1`, the survival is 84% (inactive).
In the case of `COc1ccc(OCCn2c(C(C)Oc3ccccc3)nc3ccccc32)cc1` (stereo not given) it was 48% (active); in that of `CC(=O)N1CCc2cc(CNC(=O)Cc3ccc(F)cc3)ccc21`, 94% (inactive).
Next, `CCCCn1c(C)nc2ccccc21`: 104% (inactive).
In the case of `COc1ccc(N(Cc2cc3ccccc3[nH]c2=O)C(=O)c2cccc(Cl)c2)cc1` it was 87% (inactive); in that of `CCCC(=O)N1CC(=O)Nc2ccc(Cl)cc2C1c1ccccc1` (stereo not given), 69% (inactive).
Turning to `CCOc1ccc(Nc2nc3cc(Cl)c(Cl)cc3nc2-n2nc(C)cc2C)cc1`, the survival is 87% (inactive).
Take `O=C(CSc1nnc(NC(=O)Nc2ccccc2)s1)Nc1cccc(F)c1`: the survival was 73% (inactive).
Next, `O=C(CSc1ncc(CO)n1Cc1ccc(F)cc1)NCc1ccco1`: 126% (inactive).
Take `O=C(CSc1nc(-c2ccc(F)cc2)cc(C(F)(F)F)n1)NCCc1ccccc1`: the survival is 73% (inactive).
Take `COc1ccc(OC)c(CNC(=O)c2c3c(nc4ccccc24)C(=O)N(C2CCCCC2)C3)c1`: the survival is 93% (inactive).
Next, `O=C(NCc1ccccc1Br)c1ccc2c(c1)nc1n2CCOC1`: -1% (active).
For the molecule `CCN1/C(=C2\C(=O)N(c3ccc(Cl)cc3)N=C2C)C=Cc2ccccc21`, the survival was 68% (inactive).
As for `COc1cccc(C2c3c(-c4ccccc4O)n[nH]c3C(=O)N2CCc2ccc(OC)c(OC)c2)c1` (stereo not given), the survival was 8% (active).
In the case of `Cc1ccc(Nc2nc3nonc3nc2Nc2cccc(C(F)(F)F)c2)cc1Cl` it was -1% (active).
Regarding `CCOc1ccc(-c2nonc2NC(=O)c2oc3ccc(C)cc3c2C)cc1OCC`, the survival was 43% (inactive).
As for `Cc1noc(-c2ccc(NCc3ccccc3)c([N+](=O)[O-])c2)n1`, the survival is 66% (inactive).
As to `Cc1nc(N2CCOCC2)c2c(C(=O)N3CCN(c4ccc(Cl)cc4)CC3)c(C)oc2n1`, the survival was 92% (inactive).
Next, `CC(C)c1ccc(NC(=O)c2cnn3c(C(F)F)cc(-c4ccccc4)nc23)cc1`: 65% (inactive); `COc1cccc2sc(N(Cc3cccnc3)C(=O)c3ccc4c(c3)OCCO4)nc12`: 72% (inactive); `N#Cc1ccccc1NC(=O)CSc1ncn[nH]1`: 164% (inactive).
In the case of `O=C(Cn1cc(SCc2ccc(C(F)(F)F)cc2)c2ccccc21)N1CCOCC1` it was 85% (inactive); in that of `CCOc1cccc(-c2nc3ccccc3c(=O)o2)c1`, 35% (active); in that of `COc1ccc(C2CC(=O)Nc3c2c(=O)[nH]c2nc4ccccc4n32)cc1` (stereo not given), 66% (inactive).
Next, `CCCCOc1ccc(Cn2c(=O)oc3ccc(C)cc32)cc1`: 40% (active); `Fc1ccc(-c2cc(-c3nc(-c4cccc(Cl)c4)no3)[nH]n2)cc1`: 88% (inactive); `COc1ccc(NC(=O)c2c(C)oc3ccc(O)c(CN4CCC(C)CC4)c23)cc1Cl`: 55% (active).
As to `CCOc1ccc(-c2cc3nc(C4CCN(C(=O)OC(C)(C)C)CC4)c(C(=O)Nc4cccc(C(F)(F)F)c4)cn3n2)cc1`, the survival was 79% (inactive).
Regarding `CCOC(=O)c1[nH]c2c(c1Cc1ccccc1)C(=O)CC(c1ccc(Cl)cc1)C2` (stereo not given), the survival is 92% (inactive).
In the case of `O=C1CCCc2cc(S(=O)(=O)N3CCCC(C(=O)Nc4ccc(F)c(Cl)c4)C3)ccc2N1` (stereo not given) it was 70% (inactive); in that of `CC(=O)Nc1c(C(=O)Nc2cccc(C)c2)nnn1-c1ccc(C)cc1`, 69% (active); in that of `COc1ccc(OC)c(S(=O)(=O)NCC(c2ccco2)S(=O)(=O)c2ccccc2)c1` (stereo not given), 94% (inactive).
For the molecule `COc1ccccc1-c1nc(S(=O)(=O)c2ccccc2)c(N2CCC(C)CC2)o1`, the survival was 19% (active).
In the case of `Cc1ccc(-n2ncc(C(=O)NCCCN3CCN(C)CC3)c2C2CCN(C(=O)OC(C)(C)C)CC2)c(C)c1` it was 105% (inactive); in that of `O=C(c1ccco1)n1nc(-c2ccccc2)nc1NCc1ccc(Cl)cc1`, 91% (inactive).
As to `CCCCN(CCCNC(=O)c1cc(Nc2ccc(OC)cc2OC)nc2ccccc12)Cc1ccccc1`, the survival was 99% (inactive).
